{"source": "paper PMC9911399", "about": "“Two distinct binding modes provide the RNA-binding protein RbFox with extraordinary sequence specificity”", "binders": {"B1": {"name": "UAUUACU (DNA:RNA)", "RNA": "GGGAGACCGGAAUUCAGAUUGUCCUAUUACUUUAAAUCCCGUCGUAGCCACCA", "DNA 1": "CAATCTGAATTCCGGTCTCCC", "DNA 2": "TGGTGGCTACGACGGGATT"}, "B2": {"name": "AUAAGGU (DNA:RNA)", "RNA": "B1 RNA with U25A, A26U, U27A, U28A, A29G, C30G", "DNA 1": "CAATCTGAATTCCGGTCTCCC", "DNA 2": "TGGTGGCTACGACGGGATT"}, "B3": {"name": "CCGAAGU (DNA:RNA)", "RNA": "B1 RNA with U25C, A26C, U27G, U28A, C30G", "DNA 1": "CAATCTGAATTCCGGTCTCCC", "DNA 2": "TGGTGGCTACGACGGGATT"}, "B4": {"name": "AGGUAUU (DNA:RNA)", "RNA": "B1 RNA with U25A, A26G, U27G, C30U", "DNA 1": "CAATCTGAATTCCGGTCTCCC", "DNA 2": "TGGTGGCTACGACGGGATT"}, "B5": {"name": "UCAUCUG (DNA:RNA)", "RNA": "B1 RNA with A26C, U27A, A29C, C30U, U31G", "DNA 1": "CAATCTGAATTCCGGTCTCCC", "DNA 2": "TGGTGGCTACGACGGGATT"}, "B6": {"name": "GAGUUUA (DNA:RNA)", "RNA": "B1 RNA with U25G, U27G, A29U, C30U, U31A", "DNA 1": "CAATCTGAATTCCGGTCTCCC", "DNA 2": "TGGTGGCTACGACGGGATT"}, "B7": {"name": "ACUCUUU (DNA:RNA)", "RNA": "B1 RNA with U25A, A26C, U28C, A29U, C30U", "DNA 1": "CAATCTGAATTCCGGTCTCCC", "DNA 2": "TGGTGGCTACGACGGGATT"}, "B8": {"name": "AGGUCUA (DNA:RNA)", "RNA": "B1 RNA with U25A, A26G, U27G, A29C, C30U, U31A", "DNA 1": "CAATCTGAATTCCGGTCTCCC", "DNA 2": "TGGTGGCTACGACGGGATT"}, "B9": {"name": "CCGGAUC (DNA:RNA)", "RNA": "B1 RNA with U25C, A26C, U27G, U28G, C30U, U31C", "DNA 1": "CAATCTGAATTCCGGTCTCCC", "DNA 2": "TGGTGGCTACGACGGGATT"}, "B10": {"name": "CGGAAUC (DNA:RNA)", "RNA": "B1 RNA with U25C, A26G, U27G, U28A, C30U, U31C", "DNA 1": "CAATCTGAATTCCGGTCTCCC", "DNA 2": "TGGTGGCTACGACGGGATT"}, "B11": {"name": "GAGUCUC (DNA:RNA)", "RNA": "B1 RNA with U25G, U27G, A29C, C30U, U31C", "DNA 1": "CAATCTGAATTCCGGTCTCCC", "DNA 2": "TGGTGGCTACGACGGGATT"}, "B12": {"name": "GAGAGUC (DNA:RNA)", "RNA": "B1 RNA with U25G, U27G, U28A, A29G, C30U, U31C", "DNA 1": "CAATCTGAATTCCGGTCTCCC", "DNA 2": "TGGTGGCTACGACGGGATT"}, "B13": {"name": "CCGAGUC (DNA:RNA)", "RNA": "GGGAGACCGGAAUUCAGAUUGUCCCCGAGUCUUAAAUCCCGUCGUAGCCACCA", "DNA 1": "CAATCTGAATTCCGGTCTCCC", "DNA 2": "TGGTGGCTACGACGGGATT"}, "B14": {"name": "CGGGAUC (DNA:RNA)", "RNA": "B13 RNA with C26G, A28G, G29A", "DNA 1": "CAATCTGAATTCCGGTCTCCC", "DNA 2": "TGGTGGCTACGACGGGATT"}, "B15": {"name": "CAUGGAC (DNA:RNA)", "RNA": "B13 RNA with C26A, G27U, A28G, U30A", "DNA 1": "CAATCTGAATTCCGGTCTCCC", "DNA 2": "TGGTGGCTACGACGGGATT"}, "B16": {"name": "CUAAAAA (DNA:RNA)", "RNA": "B13 RNA with C26U, G27A, G29A, U30A, C31A", "DNA 1": "CAATCTGAATTCCGGTCTCCC", "DNA 2": "TGGTGGCTACGACGGGATT"}, "B17": {"name": "GGAGUAG (DNA:RNA)", "RNA": "GGGAGACCGGAAUUCAGAUUGUCCGGAGUAGUUAAAUCCCGUCGUAGCCACCA", "DNA 1": "CAATCTGAATTCCGGTCTCCC", "DNA 2": "TGGTGGCTACGACGGGATT"}, "B18": {"name": "UCGCUCC (DNA:RNA)", "RNA": "B13 RNA with C25U, A28C, G29U, U30C", "DNA 1": "CAATCTGAATTCCGGTCTCCC", "DNA 2": "TGGTGGCTACGACGGGATT"}, "B19": {"name": "GUCCUCG (DNA:RNA)", "RNA": "B17 RNA with G26U, A27C, G28C, A30C", "DNA 1": "CAATCTGAATTCCGGTCTCCC", "DNA 2": "TGGTGGCTACGACGGGATT"}, "B20": {"name": "UCGCUCG (DNA:RNA)", "RNA": "B13 RNA with C25U, A28C, G29U, U30C, C31G", "DNA 1": "CAATCTGAATTCCGGTCTCCC", "DNA 2": "TGGTGGCTACGACGGGATT"}, "B21": {"name": "UCGCUUG (DNA:RNA)", "RNA": "B13 RNA with C25U, A28C, G29U, C31G", "DNA 1": "CAATCTGAATTCCGGTCTCCC", "DNA 2": "TGGTGGCTACGACGGGATT"}, "B22": {"name": "UCCUCGC (DNA:RNA)", "RNA": "B13 RNA with C25U, G27C, A28U, G29C, U30G", "DNA 1": "CAATCTGAATTCCGGTCTCCC", "DNA 2": "TGGTGGCTACGACGGGATT"}, "B23": {"name": "UCGUCGC (DNA:RNA)", "RNA": "B13 RNA with C25U, A28U, G29C, U30G", "DNA 1": "CAATCTGAATTCCGGTCTCCC", "DNA 2": "TGGTGGCTACGACGGGATT"}, "B24": {"name": "UUCGUAA (DNA:RNA)", "RNA": "B17 RNA with G25U, G26U, A27C, G31A", "DNA 1": "CAATCTGAATTCCGGTCTCCC", "DNA 2": "TGGTGGCTACGACGGGATT"}, "B25": {"name": "GCGAAUA (DNA:RNA)", "RNA": "B13 RNA with C25G, G29A, C31A", "DNA 1": "CAATCTGAATTCCGGTCTCCC", "DNA 2": "TGGTGGCTACGACGGGATT"}, "B26": {"name": "AGCUUAC (DNA:RNA)", "RNA": "B17 RNA with G25A, A27C, G28U, G31C", "DNA 1": "CAATCTGAATTCCGGTCTCCC", "DNA 2": "TGGTGGCTACGACGGGATT"}, "B27": {"name": "UGACUUU (DNA:RNA)", "RNA": "B17 RNA with G25U, G28C, A30U, G31U", "DNA 1": "CAATCTGAATTCCGGTCTCCC", "DNA 2": "TGGTGGCTACGACGGGATT"}, "B28": {"name": "CAUGUCC (DNA:RNA)", "RNA": "B1 RNA with U25C, U28G, A29U, U31C", "DNA 1": "CAATCTGAATTCCGGTCTCCC", "DNA 2": "TGGTGGCTACGACGGGATT"}, "B29": {"name": "CUAGAAU (DNA:RNA)", "RNA": "B17 RNA with G25C, G26U, U29A, G31U", "DNA 1": "CAATCTGAATTCCGGTCTCCC", "DNA 2": "TGGTGGCTACGACGGGATT"}, "B30": {"name": "UAGCUCC (DNA:RNA)", "RNA": "B1 RNA with U27G, U28C, A29U, U31C", "DNA 1": "CAATCTGAATTCCGGTCTCCC", "DNA 2": "TGGTGGCTACGACGGGATT"}, "B31": {"name": "UCCUAGC (DNA:RNA)", "RNA": "B1 RNA with A26C, U27C, C30G, U31C", "DNA 1": "CAATCTGAATTCCGGTCTCCC", "DNA 2": "TGGTGGCTACGACGGGATT"}, "B32": {"name": "UAGCUUG (DNA:RNA)", "RNA": "B13 RNA with C25U, C26A, A28C, G29U, C31G", "DNA 1": "CAATCTGAATTCCGGTCTCCC", "DNA 2": "TGGTGGCTACGACGGGATT"}, "B33": {"name": "UAGCCCG (DNA:RNA)", "RNA": "B1 RNA with U27G, U28C, A29C, U31G", "DNA 1": "CAATCTGAATTCCGGTCTCCC", "DNA 2": "TGGTGGCTACGACGGGATT"}, "B34": {"name": "UAGCUCG (DNA:RNA)", "RNA": "B1 RNA with U27G, U28C, A29U, U31G", "DNA 1": "CAATCTGAATTCCGGTCTCCC", "DNA 2": "TGGTGGCTACGACGGGATT"}, "B35": {"name": "UAGUAGC (DNA:RNA)", "RNA": "B1 RNA with U27G, C30G, U31C", "DNA 1": "CAATCTGAATTCCGGTCTCCC", "DNA 2": "TGGTGGCTACGACGGGATT"}}, "note": "Changes are numbered by the printed parent chain; changes in the protein carry UniProt numbers. Whole data set: some 16,000 sequences, median “ka relative to ugcaugu” near 0.0091, cut for the highest 2% near 0.032. What follows is part of a selection rich in the highest values, with near analogues and random picks from the rest."}
{"target": "T1, RBFOX1 RRM (Homo sapiens, UniProt Q9NWB1 109-208)", "T1 sequence": "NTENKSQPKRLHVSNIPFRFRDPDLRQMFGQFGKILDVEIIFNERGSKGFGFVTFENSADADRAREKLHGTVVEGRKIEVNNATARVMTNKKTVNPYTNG", "assay": "EMSA; HiTS-Eq, 1 nM pool, 10 min; buffer printed only for the single-RNA assays: 10 mM Tris pH 7.5, 150 mM NaCl, 3.4 mM EDTA, 0.001% NP-40, 30 C", "settings": "tags: His6 N-terminal (pET28a); label: 5' 32P", "how_it_was_run": "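Purified RbFox RRM, wild type or mutant, was incubated for 10 min in 50 µL with 1 nM of a 5′-radiolabelled RNA pool carrying 7 randomized nucleotides, whose flanks were annealed to DNA oligonucleotides, over a series of increasing protein concentrations. Unbound RNA was resolved on 8% native PAGE, cut out, reverse-transcribed, barcoded by PCR and sequenced on an Illumina HiSeq 2500. Relative association constants were derived from changes in read counts for each RNA species versus the control reaction and normalised to the cognate motif.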"}
{"binder": "B1", "binding signal": "0.00399 KA relative to UGCAUGU"}
{"binder": "B2", "binding signal": "0.00979 KA relative to UGCAUGU"}
{"binder": "B3", "binding signal": "0.00878 KA relative to UGCAUGU"}
{"binder": "B4", "binding signal": "0.0064 KA relative to UGCAUGU"}
{"binder": "B5", "binding signal": "0.00773 KA relative to UGCAUGU"}
{"binder": "B6", "binding signal": "0.00687 KA relative to UGCAUGU"}
{"binder": "B7", "binding signal": "0.00357 KA relative to UGCAUGU"}
{"binder": "B8", "binding signal": "0.00527 KA relative to UGCAUGU"}
{"binder": "B9", "binding signal": "0.0104 KA relative to UGCAUGU"}
{"binder": "B10", "binding signal": "0.0233 KA relative to UGCAUGU"}
{"binder": "B11", "binding signal": "0.032 KA relative to UGCAUGU"}
{"binder": "B12", "binding signal": "0.0183 KA relative to UGCAUGU"}
{"binder": "B13", "binding signal": "0.0112 KA relative to UGCAUGU"}
{"binder": "B14", "binding signal": "0.0318 KA relative to UGCAUGU"}
{"binder": "B15", "binding signal": "0.00577 KA relative to UGCAUGU"}
{"binder": "B16", "binding signal": "0.000629 KA relative to UGCAUGU"}
{"binder": "B17", "binding signal": "0.0152 KA relative to UGCAUGU"}
{"binder": "B18", "binding signal": "0.0108 KA relative to UGCAUGU"}
{"binder": "B19", "binding signal": "0.0155 KA relative to UGCAUGU"}
{"binder": "B20", "binding signal": "0.0321 KA relative to UGCAUGU"}
{"binder": "B21", "binding signal": "0.0368 KA relative to UGCAUGU"}
{"binder": "B22", "binding signal": "0.00514 KA relative to UGCAUGU"}
{"binder": "B23", "binding signal": "0.0113 KA relative to UGCAUGU"}
{"binder": "B24", "binding signal": "0.00742 KA relative to UGCAUGU"}
{"binder": "B25", "binding signal": "0.0051 KA relative to UGCAUGU"}
{"binder": "B26", "binding signal": "0.00674 KA relative to UGCAUGU"}
{"binder": "B27", "binding signal": "0.0147 KA relative to UGCAUGU"}
{"binder": "B28", "binding signal": "0.00562 KA relative to UGCAUGU"}
{"binder": "B29", "binding signal": "0.00687 KA relative to UGCAUGU"}
{"binder": "B30", "binding signal": "0.00512 KA relative to UGCAUGU"}
{"binder": "B31", "binding signal": "0.0075 KA relative to UGCAUGU"}
{"binder": "B32", "binding signal": "0.0445 KA relative to UGCAUGU"}
{"binder": "B33", "binding signal": "0.0123 KA relative to UGCAUGU"}
{"binder": "B34", "binding signal": "0.0341 KA relative to UGCAUGU"}
{"binder": "B35", "binding signal": "0.0177 KA relative to UGCAUGU"}
